Laboratory results: PubChem BioAssay
Calls of active or inactive are those of the source. Unless noted, how the calls were made is not given here.

Key:
[1] = compound effects on lung adenocarcinoma cell viability – A549, calcein-AM fluorescence, 48 h, basal, profiling panel (AID 1162); conditions: higher = more signal; further: test concentration not given here
[2] = compound effects on differentiated 3T3-L1 adipocyte viability – cell-based, 3T3-L1 adipocytes, calcein-AM fluorescence, 48 h, basal, profiling panel (AID 1163); conditions: 3T3-L1 adipocytes viability, higher = more signal; further: test concentration not given here
[3] = compound effects on hepatocellular carcinoma cell viability – HepG2, calcein-AM fluorescence, 48 h, basal, profiling panel (AID 1164); conditions: higher = more signal; further: test concentration not given here
[4] = compound effects on multiple myeloma cell viability – MM1S, calcein-AM fluorescence, 48 h, basal, profiling panel (AID 1165); conditions: higher = more signal; further: test concentration not given here
[5] = calcein-AM signal in unstimulated myeloma cells – cell-based, calcein-AM fluorescence, 48 h, PK04 Diversity Set, profiling panel (AID 1166); conditions: RPMI8226 myeloma viability, higher = more signal;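 further: cells grown under basal conditions without added stimulus; test concentration not given here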
[6] = JC-1 mitochondrial signal, unstimulated HepG2 cells – cell-based, JC-1 fluorescence, 24 h, 100 nL compound, profiling panel (AID 1167); conditions: HepG2 mitochondrial potential, higher = more signal; further: test concentration not given here
[7] = JC-1 mitochondrial signal, unstimulated adipocytes – cell-based, JC-1 fluorescence, 3T3-L1 adipocytes, 24 h, 100 nL compound, profiling panel (AID 1168); conditions: JC-1 mitochondrial fluorescence, higher = more signal, called active from +8 up or from −8 down; further: test concentration not given here
[8] = JC-1 mitochondrial signal, unstimulated myeloma cells – cell-based, JC-1 fluorescence, RPMI8226, 24 h, 100 nL compound, profiling panel (AID 1169); conditions: JC-1 mitochondrial potential fluorescence, higher = more signal; further: test concentration not given here
[9] = JC-1 mitochondrial signal, unstimulated MM1S myeloma – cell-based, JC-1 fluorescence, 24 h, 100 nL compound, profiling panel (AID 1170); conditions: MM1S mitochondrial potential, higher = more signal; further: test concentration not given here
[10] = resazurin metabolic signal in A549 cells – cell-based, resazurin fluorescence, 24 h, PK04 Diversity Set, profiling panel (AID 1171); conditions: A549 viability, higher = more signal, called active from +8 up or from −8 down; further: test concentration not given here
[11] = resazurin metabolic signal in HepG2 cells – cell-based, resazurin fluorescence, 24 h, PK04 Diversity Set, profiling panel (AID 1172); conditions: HepG2 viability, higher = more signal; further: test concentration not given here
[12] = budding yeast growth changes without added modifier – OD600, strain BY4716, 24 h, basal condition, primary screen (AID 1173); conditions: S. cerevisiae BY4716 growth, OD600, 24 h; higher = more signal, called active from +8 up or from −8 down
[13] = viability profiling in MM1S myeloma cells – cell-based, resazurin fluorescence, basal, 24 h, PK04 Diversity Set, profiling panel (AID 1174); conditions: higher = more signal, called active from +8 up or from −8 down; further: test concentration not given here
[14] = biological target: Dihydroorotate dehydrogenase (quinone), mitochondrial (Plasmodium falciparum (isolate 3D7)) (UniProt Q08210); assay: inhibition of P. falciparum DHODH – biochemical, C-terminal His tag, absorbance 600 nm, primary screen (AID 1175); conditions: PfDHODH enzyme, DCIP absorbance 600 nm; higher = more signal, called active from +8 up or from −8 down;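 further: recombinant parasite enzyme with a five histidine tag at its C terminus; test concentration not given here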
[15] = inhibition of PAO1 biofilm formation – strain PAO1, LB-PBS medium, absorbance 600 nm, primary screen (AID 1176); further: test concentration not given here; conditions: P. aeruginosa PAO1 growth/biofilm, A600, 12 h; higher = more signal
[16] = growth modulation of vineyard yeast isolate – strain RM11-1a, OD600, basal, 24 h, primary screen (AID 1177);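 further: cultures grown under basal conditions with no added stressor; test concentration not given here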; conditions: S. cerevisiae RM11-1a growth, OD600, 24 h; higher = more signal, called active from +8 up or from −8 down
[17] = growth of efflux-deficient E. coli DRC39 – strain DRC39, OD650, 24 h, E. coli filamentation inducers, primary screen (AID 1178);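 further: growth measured as culture turbidity by optical density at 650 nm; test concentration not given here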; conditions: E. coli DRC39 acrAB, higher = more signal, called active from +8 up or from −8 down
[18] = growth of efflux-deficient E. coli DRC39 – strain DRC39, OD650, 48 h, E. coli filamentation inducers, primary screen (AID 1179);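 further: screen aims at cell division blockers that make cells filament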; conditions: E. coli DRC39 delta-acrAB growth, higher = more signal, called active from +8 up or from −8 down
[19] = viability profiling in RPMI8226 myeloma cells – cell-based, resazurin fluorescence, basal, 24 h, PK04 Diversity Set, profiling panel (AID 1180); conditions: higher = more signal;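 further: RPMI8826 multiple myeloma cell line at 5000 cells per well; test concentration not given here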
[20] = biological target: E3 ubiquitin-protein ligase XIAP (Homo sapiens) (UniProt P98170); assay: small molecules binding XIAP protein – biophysical, small-molecule microarray, fluorescence 635 nm, primary screen (AID 1181); conditions: higher = more signal;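 further: score merges 667 nm emission and signal to noise over triplicate slides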
Chain of E3 ubiquitin-protein ligase XIAP (Homo sapiens) (P98170 whole entry, looked up): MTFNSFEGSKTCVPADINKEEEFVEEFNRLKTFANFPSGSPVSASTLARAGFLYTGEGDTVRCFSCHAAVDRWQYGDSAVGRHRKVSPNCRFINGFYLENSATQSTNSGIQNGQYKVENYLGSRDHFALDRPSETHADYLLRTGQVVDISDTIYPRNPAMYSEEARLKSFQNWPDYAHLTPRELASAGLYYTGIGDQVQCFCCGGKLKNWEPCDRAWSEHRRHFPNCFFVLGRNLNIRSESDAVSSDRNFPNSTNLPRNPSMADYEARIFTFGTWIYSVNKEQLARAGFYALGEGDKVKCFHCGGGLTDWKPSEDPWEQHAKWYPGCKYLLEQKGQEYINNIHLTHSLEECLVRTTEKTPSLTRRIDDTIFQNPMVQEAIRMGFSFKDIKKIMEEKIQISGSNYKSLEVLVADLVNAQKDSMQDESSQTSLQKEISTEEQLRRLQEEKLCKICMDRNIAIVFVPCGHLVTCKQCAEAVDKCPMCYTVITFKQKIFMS

Chain of Dihydroorotate dehydrogenase (quinone), mitochondrial (Plasmodium falciparum (isolate 3D7)) (Q08210 whole entry, looked up): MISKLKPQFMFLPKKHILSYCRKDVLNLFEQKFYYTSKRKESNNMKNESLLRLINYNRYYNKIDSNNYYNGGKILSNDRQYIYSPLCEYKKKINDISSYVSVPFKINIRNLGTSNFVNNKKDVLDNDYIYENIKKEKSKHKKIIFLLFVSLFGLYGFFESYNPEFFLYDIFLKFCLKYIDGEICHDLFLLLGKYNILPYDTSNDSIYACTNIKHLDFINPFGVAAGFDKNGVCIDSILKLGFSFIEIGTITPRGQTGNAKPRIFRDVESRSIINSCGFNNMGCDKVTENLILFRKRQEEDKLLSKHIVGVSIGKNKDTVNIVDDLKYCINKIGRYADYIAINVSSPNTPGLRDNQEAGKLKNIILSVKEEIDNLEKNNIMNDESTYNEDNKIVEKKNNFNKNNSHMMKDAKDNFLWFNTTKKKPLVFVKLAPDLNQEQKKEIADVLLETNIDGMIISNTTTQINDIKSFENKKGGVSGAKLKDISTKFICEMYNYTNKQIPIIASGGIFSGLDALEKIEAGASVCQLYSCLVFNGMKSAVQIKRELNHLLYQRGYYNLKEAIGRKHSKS

Compound	z-score [1]	z-score [2]	z-score [3]	z-score [4]	z-score [5]	z-score [6]	z-score [7]	z-score [8]	z-score [9]	z-score [10]	z-score [11]	z-score [12]	z-score [13]	composite z-score [14]	z-score [15]	z-score [16]	z-score [17]	z-score [18]	z-score [19]	composite z-score [20]
Oc1ccc2cc[n+](Cc3cccc(OC(F)(F)F)c3)cc2c1	0.609	0.128	0.577	0.683	-0.592	0.303	0.339 (inactive)	0.593	-0.862	-1.81 (inactive)	-0.975	0.236 (inactive)	-0.304 (inactive)	-1.09 (inactive)	0.0061 (inactive)	0.585 (inactive)	0.4 (inactive)	0.743 (inactive)	-1.07	0.202
COCCOC(=O)N1C(=O)[C@@]2(c3cc(C#CCC(C(=O)OC)C(=O)OC)ccc31)[C@H](c1ccc(OCCO)cc1)N1[C@H](c3ccccc3)[C@H](c3ccccc3)OC(=O)[C@H]1[C@@H]2C(=O)NC[C@H](O)c1ccccc1	0.185	0.102	1.56	0.446	-2.01	0.177	1.39 (inactive)	-0.749	-1.61	0.0076 (inactive)	0.11	2.19 (inactive)	0.241 (inactive)	0.0044 (inactive)	2.7 (inactive)	3.3 (inactive)	0.732 (inactive)	0.855 (inactive)	-0.957	0.19
CN1C(=O)C2C=CC(C(O)C=Cc3ccc([N+](=O)[O-])cc3)N(N3CCCCC3)C2C1=O (stereo not given)	-1.1	-1.15	-0.382	-0.351	0.107	-1.77	-1.31 (inactive)	-0.834	-0.4	-0.244 (inactive)	-0.559	-1.42 (inactive)	-1.42 (inactive)	-0.358 (inactive)	1.01 (inactive)	-0.555 (inactive)	-0.685 (inactive)	-0.397 (inactive)	-1.88	0.142
O=C1O[C@H](c2ccccc2)[C@H](c2ccccc2)N2[C@H]1[C@@H](C(=O)NC[C@H](O)c1ccccc1)[C@]1(C(=O)Nc3ccc(C#CC4(O)CCCCCC4)cc31)[C@H]2c1ccccc1OCCO	-0.509	0.0001	-4.63	-3.33	-4.19	-2.67	3.14 (inactive)	-0.99	-2.01	-1.39 (inactive)	-2.48	1.6 (inactive)	-7.19 (inactive)	-0.147 (inactive)	2.83 (inactive)	3.43 (inactive)	0.408 (inactive)	0.283 (inactive)	-6.96	0.165
O=C1C2C=CC(C(O)CCc3ccccc3)N(Nc3ccccc3)C2C(=O)N1c1ccccc1 (stereo not given)	-1.22	-1.12	0.203	-0.46	0.198	-2.35	-0.727 (inactive)	-0.278	-0.174	-0.424 (inactive)	-0.999	-0.287 (inactive)	-1.81 (inactive)	0.228 (inactive)	1.12 (inactive)	0.361 (inactive)	-0.97 (inactive)	-1.18 (inactive)	-1.67	-0.16
Cc1ccc(N2C(=O)c3ccccc3[C@@H](C(=O)NCC(C)C)[C@@H]2c2ccc(CO)cc2)nc1	0.593	-0.136	0.558	-0.0617	0.662	2.02	1.09 (inactive)	-0.482	0.133	-0.613 (inactive)	-0.324	0.0089 (inactive)	0.439 (inactive)	0.351 (inactive)	0.348 (inactive)	-0.746 (inactive)	0.483 (inactive)	0.603 (inactive)	0.68	-0.148
C=C(CCCC)C(=O)CC[C@H](OC(=O)c1ccccc1-c1ccccc1C(=O)O)c1ccc(CO)o1	0.0743	0.418	-0.862	-0.0307	0.334	-0.373	-0.727 (inactive)	-0.658	0.063	1.09 (inactive)	0.985	0.671 (inactive)	0.319 (inactive)	-0.72 (inactive)	0.497 (inactive)	0.996 (inactive)	-0.154 (inactive)	0.16 (inactive)	0.64	-0.154
NC(=O)NCC#Cc1ccc2c(c1)[C@]1(C(=O)N2)[C@H](c2ccccc2OCCO)N2[C@H](c3ccccc3)[C@H](c3ccccc3)OC(=O)[C@H]2[C@@H]1C(=O)N1CCCCCCC1	-0.169	0.73	0.231	-0.0358	0.236	-0.978	0.303 (inactive)	-0.498	0.143	0.414 (inactive)	-0.0969	-0.0475 (inactive)	0.755 (inactive)	0.417 (inactive)	1.92 (inactive)	0.899 (inactive)	-0.315 (inactive)	-0.127 (inactive)	0.966	0.202
CN(C)CCCCCCNC(=O)[C@@H]1C[C@@H]2C(=O)NCC(=O)N2[C@@H]1c1cccc(OCCO)c1	-0.129	-0.215	-0.225	0.0864	1.45	-0.305	-0.0086 (inactive)	-0.12	-0.659	-0.427 (inactive)	-0.358	-0.531 (inactive)	-0.578 (inactive)	-1.08 (inactive)	0.0067 (inactive)	0.536 (inactive)	0.757 (inactive)	0.614 (inactive)	-1.12	0.0043
CO[C@H]1O[C@H](CO)[C@@H](OC(=O)Nc2ccc(C(F)(F)F)cc2)[C@H](OC(=O)Nc2ccccc2)[C@@H]1OC(=O)Nc1ccccc1	-0.902	-0.133	-1.28	-2.72	-2.84	-0.901	-1.47 (inactive)	-0.828	0.469	-0.0537 (inactive)	-0.5	-0.332 (inactive)	-1.34 (inactive)	-0.798 (inactive)	0 (inactive)	0.0212 (inactive)	0.886 (inactive)	-0.053 (inactive)	-0.771	0.0468
Cc1ccc([C@H]2C(C(=O)O)=C[C@@H](C(C)C)N2S(=O)(=O)c2ccc(C)cc2)cc1	-0.828	-0.762	-0.639	0.0411	-1.48	-0.713	-0.385 (inactive)	0.59	-0.809	-0.194 (inactive)	-0.357	-0.502 (inactive)	-0.645 (inactive)	-0.695 (inactive)	0.546 (inactive)	-0.577 (inactive)	-0.717 (inactive)	0.0184 (inactive)	-1.4	0.0264
COc1ccc(C#Cc2ccc3c(c2)[C@]2(C(=O)N3)[C@H](c3ccc(OCCO)cc3)N3[C@H](c4ccccc4)[C@H](c4ccccc4)OC(=O)[C@H]3[C@@H]2C(=O)Nc2nc3ccccc3s2)cc1	1.47	0.292	0.891	-1.69	-1.37	-2.95	6.28 (inactive)	-1.3	-1.71	-1.23 (inactive)	0.534	0.436 (inactive)	0.217 (inactive)	-3.02 (inactive)	3.64 (inactive)	1.55 (inactive)	0.528 (inactive)	1.25 (inactive)	0.174	0.75
COC(=O)c1c2oc(c1C(=O)OC)C(=O)N[C@H](Cc1ccccc1)Cn1nncc1C1(CCCCC1)NC(=O)N[C@H](CO)CC2	0.876	0.0786	0.8	-1.1	0.358	3.8	-0.413 (inactive)	-0.65	-0.936	0.286 (inactive)	1.09	0.916 (inactive)	2.4 (inactive)	0.112 (inactive)	1.27 (inactive)	0.416 (inactive)	0.157 (inactive)	0.402 (inactive)	2.19	0.0859
O=C1C2C=CC(C(O)c3ccccn3)N(Nc3ccccc3F)C2C(=O)N1c1ccccc1 (stereo not given)	-0.922	-1.12	1.04	-0.211	-0.217	-0.793	0.608 (inactive)	-0.196	-0.541	-0.52 (inactive)	0.248	-0.166 (inactive)	-0.497 (inactive)	0.761 (inactive)	0.378 (inactive)	-0.0396 (inactive)	-0.628 (inactive)	0.292 (inactive)	-0.0768	0.0521
COc1ccc(C#Cc2ccc3c(c2)[C@]2(C(=O)N3)[C@H](C(=O)N3CCN(c4ncccn4)CC3)[C@H]3C(=O)O[C@H](c4ccccc4)[C@H](c4ccccc4)N3[C@@H]2c2ccc(O)cc2)cc1	-0.125	0.583	0.804	-0.156	-0.404	-1.11	1.08 (inactive)	-0.899	-0.427	-0.164 (inactive)	-0.795	0.21 (inactive)	0.0492 (inactive)	-3.34 (inactive)	0.999 (inactive)	0.881 (inactive)	-0.423 (inactive)	0.182 (inactive)	0.225	-0.0149
O=C1O[C@@H](c2ccccc2)[C@@H](c2ccccc2)N2[C@@H](c3ccccc3OCCO)[C@]3(C(=O)Nc4ccc(C#CC5(O)CCCCCC5)cc43)[C@@H](C(=O)NC[C@H](O)c3ccccc3)[C@H]12	-0.724	0.737	-3.6	-3.31	-4.17	-1.14	0.986 (inactive)	-0.935	-1.98	-2.91 (inactive)	-2.02	0.934 (inactive)	-7.38 (inactive)	-0.516 (inactive)	1.66 (inactive)	2.41 (inactive)	-0.0933 (inactive)	-0.0241 (inactive)	-7.19	0.0264
CC(C)(C)OC(=O)CC[C@]1(C(=O)NCC(O)CO)N=C(c2ccc(OCCCO)cc2)O[C@H]1c1ccccc1CN=[N+]=[N-] (stereo not given in full)	-1.22	0.351	-0.504	-1.1	-1.44	-1.02	-0.484 (inactive)	0.574	0.649	-0.323 (inactive)	-0.206	-0.694 (inactive)	-0.918 (inactive)	-0.59 (inactive)	1.65 (inactive)	-0.591 (inactive)	-0.185 (inactive)	-0.659 (inactive)	-0.483	0.049
